# Inconclusive results are not listed.
# Test: qHTS for identification of novel therapeutic agents for treatment of microphthalmiaassociated transcription factor (MiT) renal cell carcinoma (RCC) (AID 1963991)
# Details: TFE3-RCC viability, CellTiter-Glo, 48 h; measured here: UOK145 Z-AUC; stronger effect = lower value
# Procedure, shortened: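 Viability of three TFE3-fusion renal carcinoma lines measured by CellTiter-Glo after 48 h treatment with each of 1912 compounds at 11 concentrations. Responses scaled between DMSO (100%) and empty wells (0%) before curve fitting.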
row,Compound,z-score
1,CC(=O)OCC(=O)[C@@]12OC(C)(C)O[C@H]1C[C@H]1[C@@H]3C[C@H](F)C4=CC(=O)C=C[C@]4(C)[C@@]3(F)[C@@H](O)C[C@@]12C,0.0965
2,CC(C)=CCCC(C)=CCCC(C)=CCCC(C)=CCCC(C)=CCCC(C)=CCCC(C)=CCCC(C)=CCCC(C)=CCO,1.27
3,CN(CC=CC#CC(C)(C)C)Cc1cccc2ccccc12,2.39
4,CC=C1C2C=C(C)CC1(N)c1ccc(=O)[nH]c1C2 (stereo not drawn),1.2
5,O=c1[nH]c(=O)n([C@H]2C[C@@H](O)[C@@H](CO)O2)cc1I,0.313
6,COc1cc2c(cc1OC)[C@@H]1Cc3ccc(OC)c(OC)c3CN1CC2,0.612
7,CO[C@H]1C=CO[C@@]2(C)Oc3c(C)c(O)c4c(O)c(c(C=NN5CCN(C)CC5)c(O)c4c3C2=O)NC(=O)C(C)=CC=C[C@H](C)[C@H](O)[C@@H](C)[C@@H](O)[C@@H](C)[C@H](OC(C)=O)[C@H]1C,1.3
8,COc1cc(CNC(=O)CCCCC=CC(C)C)ccc1O,0.0429
9,FC(F)(F)c1ccc(C=Cc2nc(COc3ccc(CCCCn4ccnn4)cc3)co2)cc1,-1.58
10,C[C@]12C=CC(=O)C=C1CC[C@@H]1[C@@H]2[C@@H](O)C[C@@]2(C)[C@@H]1CC[C@]2(O)C(=O)CO,-1.47
11,O=C(O)C1=CO[C@@H](O[C@@H]2O[C@H](CO)[C@H](O)[C@H](O)[C@H]2O)[C@@H]2C(CO)=CC[C@H]12,0.387
12,CCNC(=O)CCCC=CC[C@@H]1[C@H](C=CC(O)CCc2ccccc2)[C@@H](O)C[C@@H]1O (stereo partly drawn),1.41
13,CO[C@H]1/C=C\O[C@@]2(C)Oc3c(C)c(O)c4c(O)c(c(C=NN5CCN(C6CCCC6)CC5)c(O)c4c3C2=O)NC(=O)C(C)=CC=C[C@H](C)[C@H](O)[C@@H](C)[C@@H](O)[C@@H](C)[C@H](OC(C)=O)[C@H]1C,-2.93
